Most compounds without a hit are left out; they make up all but 0.8% or so of the library.
TDP1 block – qHTS Assay for Inhibitors of Tyrosyl-DNA Phosphodiesterase (TDP1). recombinant TDP1, AlphaScreen DNA substrate cleavage. 0.28% of 350,000 active. Tyrosyl-DNA phosphodiesterase 1 (Homo sapiens), Q9NUW8. Potency, µM (top dose mostly 130 µM), inactives show top-dose activity change, negative = inhibition, most hits filed as inhibitors. AID 485290, 2010; also: potency is read from the fitted curve at half-maximal effect; nearly all actives have a fitted effect of over 40% in size
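Enzyme-compound mixtures sat 15 min at room temperature, followed by a 5 min reaction with 15 nM final substrate and 10 min with AlphaScreen beads. Recombinant human Tdp1 was used at 1 nM final.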
APE1 inh-1 – qHTS Assay for Inhibitors of the Human Apurinic/apyrimidinic Endonuclease 1 (APE1); DNA repair nuclease/redox regulator APEX1 (Homo sapiens), P27695; recombinant APE1, TAMRA/BHQ-2 abasic DNA cleavage fluorescence; Potency, µM (top dose mostly 65.8 µM), without a hit: at the top dose activity change, negative = inhibition, usual class: inhibitors; 0.35% of 350,000 active; AID 2517, 2012;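 also: potency is read from the fitted curve at half-maximal effect; plate controls were vehicle for no effect and reference inhibitor for full effect; nearly all actives have a fitted effect of over 55% in size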
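0.75 nM APE1 + cpd, 15 min RT; start w/ 50 nM TAMRA/BHQ-2 THF-abasic dsDNA; kinetic fluor 525/598 nm ×3 reads @60 s; Δ(read3−read1); normalized to DMSO and NSC13755 control wells.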
FEN1 inhibitor – qHTS Assay for the Inhibitors of Human Flap endonuclease 1 (FEN1); Recombinant FEN1 flap cleavage, fluorescence, 15 min; AID 588795, 2011; 0.35% of 390,000 active; Potency, µM (highest dose often 114 µM), inactives show at the highest dose activity change, negative = inhibition, usual class: inhibitors; also: potency is read from the fitted curve at half-maximal effect; nearly all actives have a fitted effect of over 65% in size
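Reaction started by adding substrate (50 nM final) to 10 nM enzyme after 15 min room-temperature compound preincubation. Reads at 0 and 15 min, with data normalized and fitted to a four-parameter Hill equation.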
PI4K2A inh – qHTS for small molecular inhibitors of PI4K2A; 0.13% of 420,000 active; activity change, negative = inhibition, % at 76.9 µM; AID 1346378, 2018; purified PI4K2A, ADP-Glo luminescence, 1 h; active compounds read low; Phosphatidylinositol 4-kinase type 2-alpha (Homo sapiens), Q9BTU6; in the data active = activity change below about -50%; inconclusive = mostly about -30% to -49%;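 also: -100% = wells without enzyme as full effect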
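Compounds are screened against recombinant PI4K2A using PI as substrate and ATP, the latter dispensed at 300 microM. Reactions run one hour at ambient temperature before ADP-Glo detection; full inhibition defined by wells lacking enzyme.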
Tb PGK inh – qHTS Assay to Find Inhibitors of Phosphoglycerate Kinase. PGK/GAPDH coupled, Kinase-Glo luminescence, 60 min. Potency, µM (doses to about 57.5 µM), without a hit: top-dose activity change, negative = inhibition, hits mostly inhibitors. 0.043% of 380,000 active. AID 602233, 2012; also: potency is read from the fitted curve at half-maximal effect; nearly all actives have a fitted effect of over 60% in size
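Recombinant glycosomal PGK reaction used 1,3-bisphosphoglycerate generated in-well by GAPDH (100nM final) in 100mM TEA pH 7.6, 5mM MgCl2, 0.01% Tween-20. After 60 minutes at room temperature, ATP was read by Kinase-Glo Plus luminescence end-point.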
Tb PFK block – qHTS Assay to Find Inhibitors of T. brucei phosphofructokinase | ATP-dependent 6-phosphofructokinase (Trypanosoma brucei brucei), O15648 | T. brucei PFK, ADP-Glo luminescence | 0.17% of 330,000 active | Potency, µM (doses to about 57.5 µM), for the others: at the top dose activity, negative = inhibition, hits mostly inhibitors;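 also: potency is read from the fitted curve at half-maximal effect; 0% = uninhibited 1x PFK enzyme wells and -100% = no-enzyme wells; nearly all actives have a fitted effect of over 60% in size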
Target sequence (O15648 whole entry, looked up): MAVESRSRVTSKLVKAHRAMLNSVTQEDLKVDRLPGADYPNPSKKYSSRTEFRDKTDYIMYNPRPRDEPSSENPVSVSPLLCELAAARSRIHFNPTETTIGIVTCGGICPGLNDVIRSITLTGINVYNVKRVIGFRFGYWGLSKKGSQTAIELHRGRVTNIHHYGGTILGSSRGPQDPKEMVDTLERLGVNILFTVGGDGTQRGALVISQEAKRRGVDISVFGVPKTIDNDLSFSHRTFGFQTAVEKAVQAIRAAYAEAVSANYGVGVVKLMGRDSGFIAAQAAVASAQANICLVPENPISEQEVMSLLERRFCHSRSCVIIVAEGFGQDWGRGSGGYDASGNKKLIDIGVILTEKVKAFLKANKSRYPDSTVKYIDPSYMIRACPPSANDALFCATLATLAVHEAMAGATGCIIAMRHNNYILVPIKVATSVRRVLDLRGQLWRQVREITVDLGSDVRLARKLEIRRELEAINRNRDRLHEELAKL
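PFK 1.25 nM, F6P 0.5 mM, ATP 0.1 mM, 0.1 M TEA pH 8.0, 5 mM MgCl2, 0.01% Tween20, 0.1% BSA; 45 min RT. ADP-Glo readout. qHTS titration up to 57 uM; curves fitted, compounds curve-classed.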
DNA dye displace – Counterscreen for APE1 Inhibitors: Fluorescent Dye Displacement Assay; shares compounds with APE1 inh-1; DNA fluorescent dye displacement counterscreen, fluorescence; Potency, µM (doses to about 28.5 µM), for the others: at the top dose activity change, negative = inhibition, actives largely listed as inhibitors; 7% of 480 active; AID 2564, 2010;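 also: loss of thiazole orange fluorescence as the dye is displaced from duplex DNA; potency is read from the fitted curve at half-maximal effect; 0% = ThO with dsDNA and no compound and -100% = ThO without dsDNA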
EndoIV counter – Counterscreen for APE1 Inhibitors: qHTS Assay for Inhibitors of Endonuclease IV | AID 2565, 2010 | 4% of 560 active | E. coli Endo IV, fluorogenic AP-site DNA cleavage | Potency, µM (titrated, usually from 27.1 µM), without a hit: top-dose activity change, negative = inhibition, most hits filed as inhibitors | shares compounds with APE1 inh-1;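 also: potency is read from the fitted curve at half-maximal effect; plate controls were uninhibited enzyme wells for no effect and no enzyme buffer wells for full effect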
APE1 inh-2 – Confirmation qHTS Assay for Inhibitors of the Human Apurinic/apyrimidinic Endonuclease 1 (APE1); shares compounds with APE1 inh-1; purified APE1, fluorogenic abasic-site DNA cleavage; Potency, µM (titrated, usually from 57.1 µM), without a hit: at the top dose activity change, negative = inhibition, hits mostly inhibitors; 44% of 750 active; AID 2572, 2010; also: potency is read from the fitted curve at half-maximal effect; nearly all actives have a fitted effect of over 30% in size
APE1 FP – qHTS FP-Based Assay for Inhibitors of the Human Apurinic/apyrimidinic Endonuclease 1 (APE1). shares compounds with APE1 inh-1. APE1 binding to TAMRA-labelled double-stranded DNA, fluorescence polarization displacement. Potency, µM (series often up to 28.5 µM), for the others: top-dose activity, negative = inhibition, most hits filed as inhibitors. 7% of 480 active; also: potency is read from the fitted curve at half-maximal effect
Numbers without * were called inactive; i = inactive; ? = inconclusive; . = not tested or not shown; [ ] = another dose, or the depositor's remark. Unless noted, calls follow the shape of the dose curve; as a rule, active = well fitted curve in the direction sought with a large enough effect; inconclusive = small, poorly fitted or top-dose-only effect, or another doubt; inactive = no such curve, though single readings can be large; an effect the other way counts as inactive or inconclusive. Unless noted, % is scaled to controls: 0 for no effect and ±100 for the full control effect.

SMILES	TDP1 block	APE1 inh-1	FEN1 inhibitor	PI4K2A inh	Tb PGK inh	Tb PFK block	DNA dye displace	EndoIV counter	APE1 inh-2	APE1 FP
Cc1nnc(NC(=O)CCSCCC(=O)Nc2nnc(C)s2)s1	32µM*	?	-23%	-20	-23%	?	.	.	40µM*	.
COc1cc(/C=C(/C#N)C(=O)Nc2ccccc2)ccc1OCc1ccc(C(=O)O)cc1	-13%	-4%	?	-1	-1%	5%	.	.	.	.
CCOc1cc(/C=N/Nc2cc(C)nc(-n3nc(C)cc3C)n2)ccc1O	79µM*	3%	12%	7	6%	-2%	.	.	-22%	.
Cc1ccc(S(=O)(=O)N2CCCCC2)cc1C(=O)Nc1ccc(S(=O)(=O)Nc2ncccn2)cc1	32µM*	?	?	-11	-23%	-2%	.	.	?	.
O=C(c1ccccc1OCc1ccccc1)N(Cc1ccccn1)CC1CCCO1 (configuration not stated)	.	.	.	-7	.	.	.	.	.	.
COc1ccc(/C=N/n2c(C)nc3ccccc3c2=O)cc1	0%	-7%	-5%	2	i	-2%	.	.	.	.
O=C1CSC(=S)N1N1C(=O)c2cccc([N+](=O)[O-])c2C1=O	2.8µM*	?	.	.	.	?	.	.	?	.
N#Cc1nc(Nc2cc(Cl)cc(Cl)c2)nc(NC2CCCC2)n1	-4%	.	.	.	.	.	.	.	.	.
COc1ccc2nc(C)cc(SCC(=O)N/N=C/c3ccc(O)c(O)c3)c2c1	8%	?	?	-4	?	-2%	?	115%	7.9µM*	3%
CCOc1ccccc1-c1nnc2n1N=C(c1ccc(OC)c(OC)c1)CS2	-11%	10µM*	.	.	.	.	?	97%[57.1 µM]	-13%	?
CC(C)c1ccc(S(=O)(=O)/N=C2\C=C(NS(=O)(=O)c3ccccc3)C(=O)c3ccccc32)cc1	.	-20%	?	-15	i	?	.	.	.	.
CCOC(=O)C1CCc2sc(N)c(C#N)c21 (configuration not stated)	11%	?	6%	1	-2%	-9%	-4%	0%	-8%[24.4 µM]	?
CC(N=Cc1cccc(O)c1O)c1ccccc1 (configuration not stated)	?	14µM*	35µM*	-19	-9%	-13%	5%	13%	-7%[24.4 µM]	-3%
O=c1cc(-c2ccc(O)c(O)c2)oc2cc(O)c(C3OC(CO)C(O)C(O)C3O)c(O)c12 (configuration not stated)	-1%	7.9µM*	?	-7	?	-1%	?	45%	3.2µM*	5%
COc1ccnc(Oc2ccccc2)c1C(N)=O	.	-64%	4%	-2	-2%	7%	-10%	4%	-11%[24.4 µM]	?
Ic1ccc(Nc2nc(NCCN3CCOCC3)nc(N3CCCC3)n2)cc1	.	.	-27%	.	.	.	.	.	.	.
CC(C)(C)n1ncc2c(=O)n(Cc3cccc(Oc4ccccc4)c3)cnc21	.	-3%	5%	.	.	.	.	.	.	.
CN(C)C(=O)Nc1ccc(Cl)c(Cl)c1	6%[56.1 µM]	?	.	2	.	.	-3%[57.1 µM]	20%[57.1 µM]	32µM*	10%[57.1 µM]
CCCCC#Cc1ccccc1CC(=O)Nc1ccccc1	50µM*	3%	-15%	-7	-4%	-2%	.	.	?	.
OCc1cccc(-c2noc(-c3ccccc3F)n2)c1	.	57%	.	.	.	.	.	.	.	.
CCCCC/C=C\C/C=C\CCCCCCCC(=O)NC(C)c1ccccc1 (configuration not stated)	.	.	.	0	.	.	.	.	.	.
O=C(c1cccc(C(=O)N2CCN(c3ncccn3)CC2)c1)N1CCN(c2ncccn2)CC1	-4%	2%	-9%	-13	-4%	1%	.	.	.	.
C/C(=N\NC(=O)c1ccc2nc[nH]c2c1)c1ccc([N+](=O)[O-])cc1	79µM*	3%	.	.	.	5%	.	.	-22%	.
Cc1cc(N)n(-c2ccc(Oc3ccccc3)c(S(=O)(=O)O)c2)n1	0%	35µM*	7%	-11	-7%	-19%	-4%	2%	?	12%
Cc1ccc(C(=O)Nc2ccc(S(=O)(=O)O)c3cc(S(=O)(=O)O)cc(S(=O)(=O)O)c23)cc1NC(=O)c1cccc(NC(=O)Nc2cccc(C(=O)Nc3cc(C(=O)Nc4ccc(S(=O)(=O)O)c5cc(S(=O)(=O)O)cc(S(=O)(=O)O)c45)ccc3C)c2)c1	4.5µM*	22µM*	1.3µM*	?	.	.	.	14µM*	8.9µM*	.
O=[N+]([O-])c1ccc2c(c1)C=CC2	.	.	-20%	.	.	.	.	.	.	.
Cc1c(O)cc2c(c1O)C(=O)CC(c1ccc(O)cc1)O2 (configuration not stated)	-8%	1.6µM*	?	?	-26%	5%	-11%	-3%	4.5µM*	?
COCc1cc(O)c(O)c(O)c1-c1c(COC)cc(O)c(O)c1O	.	0.18µM*	1.6µM*	.	.	.	7%[57.1 µM]	144%[57.1 µM]	0.32µM*	6%[57.1 µM]
